Reference: PubChem BioAssay
Activity calls are given as the source filed them.

Tests used:
[1] = system: Plasmodium falciparum Sir2 (PF13_0152, Sir2A); test: pfSir2 binders on small-molecule microarrays, primary screen, biochemical, small-molecule microarray, 635 nm fluorescence (AID 1098); conditions: small-molecule microarray binding, fluorescence 635 nm; higher = more signal;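 note: score merges spot fluorescence intensity with its signal-to-noise ratio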
[2] = small-molecule microarray binders of probe aDKK1, primary screen, biochemical, biotinylated probe, 635/667 nm fluorescence (AID 1099); conditions: higher = more signal;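 note: score merges 667nm spot fluorescence with signal to noise across triplicate slides; reference of the scale not given here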
[3] = small-molecule microarray binders of probe aCHRDL2, primary screen, biochemical, biotinylated probe, 635/667 nm fluorescence (AID 1100); conditions: higher = more signal
[4] = splicing luciferase reporter signal modulators, primary screen, spliceosome inhibition project, cell-based, HEK293, splice +/- reporter (AID 1101); conditions: luminescence, 24 h, higher = more signal, called active from +8 up or from −8 down;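 note: HEK293 cells carrying a splicing-competent luciferase reporter gene; test concentration not given here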
[5] = target: Fibroblast growth factor 10 (Homo sapiens) (UniProt O15520); test: FGF10 binders on small-molecule microarrays, primary screen, biochemical, small-molecule microarray, 635 nm fluorescence (AID 1102); conditions: FGF10 binding, fluorescence 635 nm, higher = more signal
[6] = system: glycogen synthase kinase-3 (GSK3A per assay name; protocol says GSK3B); test: GSK3 binders on small-molecule microarrays, primary screen, biochemical, small-molecule microarray, 635 nm fluorescence, GSK3A (AID 1103); conditions: small-molecule microarray binding, fluorescence 635 nm; higher = more signal; note: the record names both GSK3A and GSK3B
[7] = target: Epidermal growth factor receptor (Homo sapiens) (UniProt P00533); test: EGFR binders on small-molecule microarrays, primary screen, biochemical, small-molecule microarray, 635 nm fluorescence (AID 1104); conditions: EGFR binding, higher = more signal;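 note: score merges 667 nm emission intensity with spot signal to noise over triplicate slides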
[8] = target: Follistatin-related protein 3 (Homo sapiens) (UniProt O95633); test: FSTL3 binders on small-molecule microarrays, primary screen, biochemical, small-molecule microarray, 635 nm fluorescence (AID 1105); conditions: FSTL3 binding, higher = more signal;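 note: score merges emission near 667 nm and signal to noise per printed spot across three slides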
[9] = target: Dickkopf-related protein 1 (Homo sapiens) (UniProt O94907); test: DKK1 binders on small-molecule microarrays, primary screen, biochemical, small-molecule microarray, 635 nm fluorescence scan (AID 1106); conditions: DKK1 binding, higher = more signal;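 note: score merges emission near 667 nm with signal to noise over three replicate slides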
[10] = system: Inhibin beta A chain (activin A); test: INHBA (activin A) binders on microarrays, primary screen, biochemical, small-molecule microarray, 635 nm fluorescence scan (AID 1107); conditions: small-molecule microarray binding, higher = more signal;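 note: mouse activin A protein probed at 4.33 µg/mL on printed slides; score merges bound-protein fluorescence near 667 nm with spot signal-to-noise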

Sequence of Dickkopf-related protein 1 (Homo sapiens) (O94907 whole entry, looked up): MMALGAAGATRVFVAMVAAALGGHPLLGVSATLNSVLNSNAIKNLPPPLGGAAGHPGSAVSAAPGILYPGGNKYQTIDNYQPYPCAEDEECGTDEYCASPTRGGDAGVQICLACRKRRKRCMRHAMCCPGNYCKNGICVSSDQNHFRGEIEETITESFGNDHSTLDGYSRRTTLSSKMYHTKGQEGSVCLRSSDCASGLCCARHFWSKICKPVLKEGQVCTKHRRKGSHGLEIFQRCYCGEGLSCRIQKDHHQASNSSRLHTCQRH
Sequence of Epidermal growth factor receptor (Homo sapiens) (P00533 whole entry, looked up): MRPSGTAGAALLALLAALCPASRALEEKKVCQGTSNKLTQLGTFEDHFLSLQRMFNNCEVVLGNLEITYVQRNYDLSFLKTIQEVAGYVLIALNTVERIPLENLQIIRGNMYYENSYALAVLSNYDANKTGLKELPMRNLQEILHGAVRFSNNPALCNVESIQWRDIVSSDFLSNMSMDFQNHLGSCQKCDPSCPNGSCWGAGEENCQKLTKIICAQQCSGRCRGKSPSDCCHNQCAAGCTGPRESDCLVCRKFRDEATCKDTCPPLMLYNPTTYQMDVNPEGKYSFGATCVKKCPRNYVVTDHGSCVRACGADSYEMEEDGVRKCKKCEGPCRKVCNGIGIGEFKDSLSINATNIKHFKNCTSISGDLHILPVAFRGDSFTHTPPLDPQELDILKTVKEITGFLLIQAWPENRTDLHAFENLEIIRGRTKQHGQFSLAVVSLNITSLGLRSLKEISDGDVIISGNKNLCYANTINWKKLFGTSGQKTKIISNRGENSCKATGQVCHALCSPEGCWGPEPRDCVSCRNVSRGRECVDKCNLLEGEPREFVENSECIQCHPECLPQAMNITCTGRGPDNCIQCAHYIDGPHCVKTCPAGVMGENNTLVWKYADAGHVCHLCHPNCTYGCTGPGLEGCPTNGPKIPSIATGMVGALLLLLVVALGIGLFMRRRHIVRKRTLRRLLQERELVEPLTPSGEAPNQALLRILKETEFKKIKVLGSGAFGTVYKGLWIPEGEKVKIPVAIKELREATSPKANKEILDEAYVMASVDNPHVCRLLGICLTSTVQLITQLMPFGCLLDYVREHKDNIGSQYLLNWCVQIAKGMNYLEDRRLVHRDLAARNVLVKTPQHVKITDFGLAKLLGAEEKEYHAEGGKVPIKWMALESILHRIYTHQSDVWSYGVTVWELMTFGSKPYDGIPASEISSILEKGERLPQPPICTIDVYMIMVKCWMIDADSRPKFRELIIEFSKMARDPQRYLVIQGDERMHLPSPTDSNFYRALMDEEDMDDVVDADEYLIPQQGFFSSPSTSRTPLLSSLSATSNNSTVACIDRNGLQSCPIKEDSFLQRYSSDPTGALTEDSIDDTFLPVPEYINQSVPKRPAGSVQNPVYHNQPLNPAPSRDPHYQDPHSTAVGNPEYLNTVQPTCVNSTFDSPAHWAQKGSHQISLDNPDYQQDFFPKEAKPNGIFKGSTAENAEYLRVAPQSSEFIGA
Sequence of Follistatin-related protein 3 (Homo sapiens) (O95633 whole entry, looked up): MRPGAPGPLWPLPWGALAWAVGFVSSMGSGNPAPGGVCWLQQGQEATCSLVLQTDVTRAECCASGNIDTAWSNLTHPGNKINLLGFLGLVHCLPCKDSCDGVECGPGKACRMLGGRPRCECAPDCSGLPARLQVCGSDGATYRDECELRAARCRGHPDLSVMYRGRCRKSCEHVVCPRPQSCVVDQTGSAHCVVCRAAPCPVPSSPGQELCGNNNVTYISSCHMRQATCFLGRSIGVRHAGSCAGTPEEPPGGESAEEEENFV
Sequence of Fibroblast growth factor 10 (Homo sapiens) (O15520 whole entry, looked up): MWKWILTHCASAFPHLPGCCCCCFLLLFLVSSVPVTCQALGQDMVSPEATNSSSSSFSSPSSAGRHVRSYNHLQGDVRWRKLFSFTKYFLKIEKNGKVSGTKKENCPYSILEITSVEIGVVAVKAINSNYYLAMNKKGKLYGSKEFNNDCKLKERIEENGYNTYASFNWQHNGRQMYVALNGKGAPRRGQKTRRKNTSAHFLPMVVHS

Row | SMILES | composite z-score [1] | composite z-score [2] | composite z-score [3] | z-score [4] | composite z-score [5] | composite z-score [6] | composite z-score [7] | composite z-score [8] | composite z-score [9] | composite z-score [10]
1 | Cc1ccc(S[C@]2(C(=O)NCC(C)C)CC(=O)N(Cc3ccccc3)[C@@H]2c2ccc(CO)cc2I)cc1 | 1.52 | 0.0143 | 0.388 | -0.531 (inactive) | 0.417 | 0.441 | 0.287 | 0.75 | 0.149 | 0.975
2 | COCCOC(=O)N1C(=O)[C@@]2(c3cc(C#CCCO)ccc31)[C@H](c1ccccc1OCCO)N1[C@H](c3ccccc3)[C@H](c3ccccc3)OC(=O)[C@H]1[C@@H]2C(=O)N1CCN(c2ncccn2)CC1 | 0.55 | 0.75 | 0.537 | -0.381 (inactive) | 0.74 | 1.22 | 0.965 | 1.39 | 0.682 | 0.617
3 | CC(C)C(=C=CC[C@@H](O)c1ccccc1OCCO)C[C@@H](O)c1ccccn1 | 1.52 | -0.235 | -0.448 | 0.446 (inactive) | 1.05 | 0.556 | 0.141 | 0.425 | 0.34 | 0.715
4 | CC(C)N1CC=CC23O[C@@H]4C=CCOC(=O)[C@@H]4[C@H]2C(=O)N(CCO)[C@@H]3C1=O (stereo not given in full) | 1.58 | -0.256 | 0.651 | -0.262 (inactive) | -1.61 | -0.897 | -0.859 | -0.447 | -1.61 | -0.223
5 | NCCCCCNC(=O)[C@H]1C[C@H]2C(=O)NCC(=O)N2[C@H]1c1cccc(OCCO)c1 | 1.64 | 0.31 | 0.284 | -0.284 (inactive) | 1.25 | 1.29 | 0.388 | 0.764 | 0.912 | -0.0463
6 | O=C1OCC=C[C@H]2OC34C=CCN(c5ccc(Cl)cc5)C(=O)[C@H]3N(CCCCCCO)C(=O)[C@@H]4[C@@H]12 (stereo not given in full) | 2.08 | 0.0526 | 0.731 | -0.313 (inactive) | -1.17 | -0.799 | -1.78 | -1.58 | -1.22 | -0.087
7 | CC(C)C(=C=CC[C@H](O)c1cccc(OCCO)c1)C[C@H](O)COCc1ccccc1 | 0.845 | -0.27 | -0.154 | 0.102 (inactive) | 0.876 | -0.376 | -0.379 | -0.0234 | 0.116 | 0.405
8 | COc1cccc(C(=O)O[C@H]2CC[C@]3(C)C4=C(CCC3C2(C)C)[C@]2(C)CC[C@H]([C@H](C)CCCC(C)C)[C@@]2(C)CC4)c1 (stereo not given in full) | 0.399 | -0.056 | -0.495 | -1.23 (inactive) | 0.647 | 0.495 | 0.527 | 0.459 | 0.389 | 0.468
9 | COC(=O)c1ccc(C(O)C2C=CC3C(=O)N(C)C(=O)C3N2NC(=O)OC(C)(C)C)o1 (stereo not given) | 0.66 | 0.49 | 0.266 | 1.26 (inactive) | 0.558 | 0.483 | 0.557 | 0.622 | -0.0526 | 0.399
10 | CCOC(=O)C1=CC[C@@H](c2ccccc2)N(S(=O)(=O)c2ccc(C)cc2)[C@H]1C(=O)OCC | -0.0664 | 0.955 | 1.02 | -0.287 (inactive) | 0.605 | 1.13 | 0.117 | 0.533 | -0.249 | 1.04
11 | O=C1C2C=CC(C(O)c3cccs3)N(Nc3ccccc3F)C2C(=O)N1c1ccccc1 (stereo not given) | 0.87 | 0.266 | 0.541 | -0.743 (inactive) | 0.092 | 0.308 | 0.0444 | 0.224 | -0.0382 | 0.804
12 | CC(=O)Nc1cc(Br)ccc1C(=O)O | 0.976 | 1.34 | 0.0861 | -0.841 (inactive) | 0.225 | 0.157 | -0.433 | 0.0984 | -0.44 | -0.27
13 | COCCCNC(=O)[C@@]1(CCC(=O)OC(C)(C)C)N=C(c2ccc(OCCCO)cc2)O[C@H]1c1ccccc1CN=[N+]=[N-] | 1.62 | 0.965 | 1.08 | -0.228 (inactive) | 1.56 | 1.13 | 0.123 | 0.932 | 0.119 | 0.471
14 | COc1ccc(NN2C(C(O)c3ccc(OC)c(OCc4ccccc4)c3)C=CC3C(=O)N(C4CCCCC4)C(=O)C32)cc1 (stereo not given) | 0.897 | 0.686 | 0.627 | -0.306 (inactive) | 0.622 | 0.995 | 0.216 | 1 | -0.228 | 1.13
15 | COC(=O)C1=CC(CCCO)=CC(C2CC2)N(Cc2sc3ccccc3c2Cl)C=C1C(=O)OC (stereo not given) | 1.17 | 0.589 | 0.724 | -0.8 (inactive) | 1.02 | 0.902 | 0.0108 | 0.766 | -0.0017 | 1.06
16 | O=C1OCCC/C=C\[C@H]2OC34C=CCN(Cn5nnc6ccccc65)C(=O)[C@H]3N(CCCCCO)C(=O)[C@@H]4C12 (stereo not given in full) | 0.957 | -0.118 | 0.584 | -0.586 (inactive) | -1.08 | -1.7 | -0.97 | -0.751 | -1.45 | 0.702
17 | COc1ccc(C#Cc2ccc3c(c2)[C@]2(C(=O)N3)[C@H](c3ccc(O)cc3)N3[C@H](c4ccccc4)[C@H](c4ccccc4)OC(=O)[C@H]3[C@@H]2C(=O)NC[C@H](O)c2ccccc2)cc1 | 1.14 | 0.155 | 0.397 | -1.02 (inactive) | 0.94 | 0.755 | 0.206 | 0.801 | 0.233 | 0.282

Row | SMILES | composite z-score [1] | composite z-score [2] | composite z-score [3] | z-score [4] | composite z-score [5] | composite z-score [6] | composite z-score [7] | composite z-score [8] | composite z-score [9] | composite z-score [10]
18 | CS(=O)(=O)CCOC(=O)C1=CC(CCCO)=CC(c2cccs2)N(Cc2cc3c(cc2Br)OCO3)C=C1C(=O)OCCS(C)(=O)=O (stereo not given) | 0.727 | -0.0606 | 0.15 | 0.576 (inactive) | 1.04 | 1.25 | 0.259 | 1.22 | 0.238 | 1.2
19 | CCOC(=O)C1=C[C@@H](C(C)C)N(S(=O)(=O)c2ccc(C)cc2)[C@H]1c1ccc(C(C)C)cc1 | 1.65 | -0.132 | -0.229 | 0.449 (inactive) | 1.04 | 1.3 | 0.848 | 1.35 | 0.57 | 0.375
20 | O=C1OCCC=C[C@H]2OC34C=CCN(c5ccc6ccccc6c5)C(=O)[C@H]3N(CCCCCO)C(=O)[C@@H]4C12 (stereo not given in full) | 1.8 | 0.0672 | 0.597 | -0.606 (inactive) | -0.408 | -0.224 | -0.162 | -0.662 | -0.731 | 0.218
21 | NC(=O)NCC#Cc1ccc2c(c1)[C@]1(C(=O)N2)[C@H](C(=O)NC[C@H](O)c2ccccc2)[C@H]2C(=O)O[C@H](c3ccccc3)[C@H](c3ccccc3)N2[C@@H]1c1ccc(O)cc1 | 1.23 | 0.0166 | -0.249 | 0.37 (inactive) | 0.893 | 0.664 | 0.575 | 0.553 | 0.314 | 1.72
22 | O=C1O[C@@H](c2ccccc2)[C@@H](c2ccccc2)N2[C@@H](c3ccc(O)cc3)[C@]3(C(=O)Nc4ccc(C#CC5=CCCCC5)cc43)[C@@H](C(=O)O)[C@H]12 | 1.14 | 0.799 | 0.999 | -1.05 (inactive) | 0.277 | 0.653 | 0.035 | 0.545 | 0.0526 | 1.19
23 | CCOC(=O)C[C@H]1[C@H](OC(=O)Cc2ccc3c(c2)OCO3)[C@@H](NC(=O)c2ccc(-c3ccccc3)cc2)c2cc(OCCCO)ccc2N1C(=O)c1ccccc1 | 0.377 | -0.0183 | -0.228 | -0.586 (inactive) | 0.602 | 0.367 | 0.457 | 0.612 | 0.247 | 0.235
24 | O=C(O)[C@H]1C[C@H]2C(=O)NCC(=O)N2[C@H]1c1ccc(O)cc1 | 0.237 | -0.248 | -0.346 | -0.821 (inactive) | 0.413 | 0.504 | -0.213 | 0.845 | 0.681 | 0.23
25 | C=C(CCCC)/C(=C/C[C@H](OC(C)=O)c1ccc(CO)o1)c1cnc2ccccc2c1 | 1.11 | -0.179 | -0.531 | -0.276 (inactive) | 1.35 | 1.21 | 0.497 | 1.49 | 0.601 | 1.69
26 | Cc1ccc(S[C@]2(C(=O)NCCN3CCOCC3)CC(=O)N(Cc3cc(C(F)(F)F)cc(C(F)(F)F)c3)[C@@H]2c2ccc(CO)cc2I)cc1 | 1.4 | 0.104 | 0.868 | -2.04 (inactive) | -0.743 | -0.799 | -0.981 | -0.492 | -1.34 | 0.551
27 | [N-]=[N+]=Nc1ccccc1[C@H]1OC(c2ccc(OCCCO)cc2)=N[C@@]1(CCS(=O)(=O)c1ccccc1)C(=O)O | 1.31 | 0.503 | 1.14 | -0.433 (inactive) | 0.104 | -0.359 | -0.18 | -0.116 | -0.601 | 1.25
28 | CCCC[C@@H]1C[C@H]1[C@@H](NC(=O)c1ccc(-c2ccccc2)cc1)c1ccc(-c2ccccc2)cc1 | -0.508 | 0.126 | 0.0604 | -2.88 (inactive) | 0.259 | 0.127 | 1.21 | 1.39 | 1.01 | 1.35
29 | C=CCC(OC(C)=O)[C@@H]1[C@@H](N(Cc2cccc3ccccc23)C(=O)c2ccc(C)cc2)c2cc(OCCCO)ccc2N1C(=O)Cc1ccc(OC)cc1 (stereo not given in full) | 0.102 | -0.413 | -0.281 | -1.53 (inactive) | -0.104 | 0.0349 | 0.254 | 0.492 | 0.576 | 1.05
30 | COC(=O)[C@@]1(Cc2ccccc2)[C@H]2c3cc(C(=O)N(C)C)n(Cc4c(-c5ccccc5)noc4C)c3C[C@H]2CN1C(=O)c1ccccc1 | 0.609 | 0.898 | 1.18 | 0.762 (inactive) | 0.377 | 0.638 | 0.144 | 0.0261 | -0.0672 | 1.22
31 | C=C[C@H](C)[C@@H](O)c1ccc(O)c2ccccc12 | 1.43 | -0.302 | -0.0488 | -0.0352 (inactive) | -0.152 | -0.61 | -0.775 | -0.189 | 0.0078 | 1.28
32 | COC(=O)C[C@H]1O[C@]2(C(=O)N(Cc3ccccc3)c3ccc(NC(C)=O)cc32)[C@@H](C)[C@@H]1[Si](C)(C)c1ccc(OC)cc1 | 0.407 | -0.097 | -0.362 | -0.703 (inactive) | 0.802 | 0.985 | 0.474 | 0.719 | 0.599 | 0.25
33 | C=CCNC(=O)[C@H]1[C@@H]2C(=O)O[C@@H](c3ccccc3)[C@@H](c3ccccc3)N2[C@@H](c2ccc(O)cc2)[C@]12C(=O)N(C(=O)OCCOC)c1ccc(C#CCCO)cc12 | 1.29 | 0.303 | 0.272 | 0.271 (inactive) | 1.18 | 0.713 | -0.248 | -0.0994 | -0.0705 | 0.681
